IL1B secr inh – inhibitors of inflammasome signaling (IL-1 beta secretion); THP-1 LPS/ATP IL-1B secretion, AlphaLISA, 16 h; stronger effect = lower value; activity change, % at 57.5 µM; actives 4.7% (n = 360,000); in the data active means activity change below about -50%; inconclusive means mostly about -30% to -49%
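THP-1 cells pretreated 1 hr with compounds (up to 57.5 uM final), then stimulated with LPS (250 ng/mL final) plus ATP (1.25 mM final); secreted IL-1B measured by AlphaLISA after 16 hr, decreased signal indicating inhibition.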
HT1080 IDH1KD tx – HT-1080 IDH1 knockdown cell toxicity (counter line) | HT-1080 IDH1 knockdown viability, ATP luminescence, 48 h | Potency, µM (titrated, usually from 46.1 µM), most hits filed as cytotoxic | actives 2% (n = 360,000)
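HT-1080-IDH1KD cells (IDH1 knocked down), 750/well in RPMI with 5% FBS, treated with compound 48 h at 37 degrees C. Viability by CellTiter-Glo luminescence, normalised to DMSO and no-cell wells; concentration-response curves classed.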
HT1080NT lethal – kills 2HG-producing HT-1080-NT fibrosarcoma cells; actives 1.6% (n = 360,000); Potency, µM (series often up to 46.1 µM), most hits filed as cytotoxic; HT-1080-NT fibrosarcoma viability, CellTiter-Glo ATP luminescence, 48 h;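 further: NT is the 2HG producing partner of a matched IDH1 knockdown line; nearly all actives have a fitted effect of over 55% in size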
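HT-1080-NT; 750 cells/well; 5% FBS RPMI; 48 h compound, 37 degrees C; CellTiter-Glo luminescence; curve fitting and curve-class assignment.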
DT40 TDP1 CPT – DT40-hTDP1 cell growth loss with CPT; chicken DT40 Tdp1-/-;hTDP1 cells + 20 nM CPT, ATP luminescence, 48 h; Potency, µM (doses to about 46.2 µM), hits mostly inhibitors; actives 12% (n = 420,000); AID 686979; further: nearly all actives have a fitted effect of over 55% in size
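Cell growth measured by CellTiter-Glo luminescence after a minimum 48 h, 37 C compound exposure with 20 nM CPT in Tdp1-knockout DT40 cells stably expressing hTDP1, seeded 400/well; qHTS titration format.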
TDP1 cell noCPT – qHTS for Inhibitors of human tyrosyl-DNA phosphodiesterase 1 (TDP1): qHTS in cells in absence of CPT. DT40 Tdp1-/- hTDP1 cells, no CPT, ATP luminescence, 48 h. Potency, µM (highest dose often 46.2 µM), hits mostly inhibitors. actives 15% (n = 420,000); further: nearly all actives have a fitted effect of over 55% in size
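Stably hTDP1-transfected Tdp1-null chicken DT40 cells were treated with library compounds minus camptothecin and grown for at least 48 hr at 37 °C, after which cellular ATP was quantified by luminescence.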
ELG1 repair inh – ELG1-dependent DNA repair inhibition | HEK293T ELG1-luciferase reporter, luminescence, 16 h; DNA damage induced by 5-fluorouridine | Potency, µM (series often up to 46.1 µM), usual class: inhibitors | actives 2.3% (n = 330,000); further: nearly all actives have a fitted effect of over 55% in size
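Luminescence from the luciferase reporter, measured 30 min after ONE-Glo reagent at room temperature, was the read-out. Beforehand, 2,000 cells per well were exposed for 16 hr at 37 °C to 5-fluorouridine together with compound or vehicle.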
A number is an active result; . = inactive; ? = inconclusive; / = no result shown. Compounds with a hit are over-represented: about 19% of the library has one in this group of screens. Unless noted, the call rests on the fitted dose curve; in most records, active means well fitted curve in the direction sought with a large enough effect; inconclusive means small, poorly fitted or top-dose-only effect, or another doubt; inactive means no such curve, though single readings can be large; an effect the other way counts as inactive or inconclusive.

SMILES | IL1B secr inh | HT1080 IDH1KD tx | HT1080NT lethal | DT40 TDP1 CPT | TDP1 cell noCPT | ELG1 repair inh
O=C1c2ccccc2C(=O)c2c(/C=C/N3CCCCC3)ccnc21 | -107 | 23µM | . | 6.5µM | 10µM | /
COc1ccc(NC(=S)NC2CCCCCC2)c(OC)c1 | . | . | . | ? | 23µM | .
Clc1cccc(-c2nc3c4ccccc4ccn3c2Cc2ccsc2)c1 | . | . | . | ? | ? | /
COc1ccccc1-n1c(=O)[nH]c2c(C(N)=O)nc(CC(C)C)nc21 | . | . | . | . | . | .
Cc1cccc(C)c1NC(=O)COc1ccc2c(C)c(Cc3ccccc3)c(=O)oc2c1 | . | . | . | ? | 12µM | ?
Cc1ccc(-n2ncc(C(=O)NCc3ccccn3)c2C2CCN(C(=O)OC(C)(C)C)CC2)cc1C | / | / | / | ? | 18.4µM | /
CCOC1=C2CN(S(=O)(=O)c3ccc(C)cc3)[C@H](c3ccccc3)C[C@@H]2N(S(=O)(=O)c2ccc(C)cc2)[C@H](c2cccc(C)c2)C1 | . | . | . | . | . | /
CCN(CC)S(=O)(=O)c1cc(C)c(C)cc1OCC(=O)NC1CCCC1 | . | . | . | 15µM | 21µM | ?
CCOC(=O)CSc1nc2ccccc2c(=O)n1Cc1ccco1 | . | . | . | . | . | .
O=C1NC(c2ccccc2)=C(c2nc3ccccc3s2)C(c2ccc(O)cc2)N1 (stereo not drawn) | . | 5.62µM | 7.94µM | . | ? | .
C[C@H](CO)N1C[C@H](C)[C@@H](CN(C)S(=O)(=O)c2ccccc2)Oc2c(NC(=O)Nc3ccc4c(c3)OCO4)cccc2C1=O | -61 | . | . | 16µM | ? | ?
COCCn1c(SCC(=O)Nc2ccc(F)c(Cl)c2)nc2c(oc3ccccc32)c1=O | / | / | / | 5.17µM | ? | /
CN[C@@H]1[C@@H](O)[C@@H](O[C@@H]2[C@@H](O)[C@H](O[C@H]3O[C@H](CN)[C@@H](O)[C@H](O)[C@H]3O)[C@@H](N)C[C@H]2NC(=O)C(O)CN)OC[C@]1(C)O (stereo partly drawn) | / | / | / | . | . | /
CC1(C(=O)NS(=O)(=O)c2ccc(C#N)cc2)CCN1C(=O)C1(c2ccccc2)CCCC1 (stereo not drawn) | . | ? | . | 11.6µM | 13µM | /
COc1ccc(NC(=O)C2=CC(c3ccc(C)cc3)=NS(=O)(=O)N2C)cc1 | . | . | . | 16µM | 23µM | .
Cc1nn(-c2ccccc2)c(C)c1NC(=O)COc1ccc(C#N)cc1 | . | . | . | ? | 12µM | .
CCOC(=O)N1CCN(Cc2nc(N)nc(Nc3ccc(Cl)cc3)n2)CC1 | . | . | . | . | ? | .
COc1cccc(/C=C/C(=O)c2ccc3c(c2)OCO3)c1OC | . | ? | . | ? | 18µM | ?
CCOc1ccccc1CNC(=O)CCn1cccn1 | / | / | / | . | . | /
O=[N+]([O-])c1ccccc1/C=C/C=N/Nc1nc(N2CCCCC2)nc(N2CCCCC2)n1 | . | . | . | . | ? | .
Cc1cccc2cc(CN(Cc3ccccc3)C(=O)N(C)C)c(=O)[nH]c12 | . | . | . | ? | ? | .
C=CCn1c(=N)n(CC(=O)c2ccc(OC)cc2)c2ccccc21 | / | . | . | ? | ? | .
COCCn1cnc2c(c1=O)c1nc3ccccc3nc1n2/N=C/c1ccco1 | . | . | . | ? | ? | .
CC(C)CCN(C(=S)NC(=O)C1CCCCC1)c1c(N)n(Cc2ccccc2)c(=O)[nH]c1=O | . | . | . | ? | ? | .
COc1ccc(C(=O)NNC(=S)NC(=O)c2cc(-c3ccccc3)nc3ccccc23)cc1 | . | ? | ? | ? | 16µM | .
O=C(CCCl)Nc1nnc(SCC(=O)NC2CCCC2)s1 | -88 | 29µM | 15µM | 3.3µM | 3.3µM | .
CC(=O)NCCNC(=O)C1(C)Cc2c(-c3cccc(C(F)(F)F)c3)ccnc2O1 (stereo not drawn) | . | . | . | . | . | /
CCCN(C(=O)c1c(CC)noc1C)c1c(N)n(Cc2ccccc2)c(=O)[nH]c1=O | . | . | . | . | . | .
CCC1=Nc2cc(C(=O)NCCN3CCOCC3)ccc2Sc2ccc(C)cc21 | . | . | . | . | . | .
